Results on 40 compounds are retold here after PubChem BioAssay (NCATS).

The source made the active and inactive calls. The call rests on the fitted dose curve; in most records, active means well fitted activation curve with a large enough effect; inconclusive means small, poorly fitted or top-dose-only effect; inactive means flat fitted curve, though single readings scatter.

This assay in a line: Confirmation and Secondary Assay for Modulators of Hemoglobin Beta Chain Splicing at IVS2 705 locus (AID 930). Further: % of control where 0% means no effect. The following applies: HeLa EGFP-705 splicing reporter, GFP fluorescence, 48 h; series mostly up to 46.1 µM; activation: at the top concentration. The text has this:
NIH Chemical Genomics Center [NCGC] NIH Molecular Libraries Screening Centers Network [MLSCN] MLSCN Grant: 1 X01 MH080684-01 PI Name: Dr. Ryszard Kole NCGC Assay Overview: Modulation of Alternative Splicing as Therapy Abnormal splicing is associated with a number of diseases, including cancer and genetic diseases such as cystic fibrosis, muscular dystrophy and beta-thalassemia. Alteration of disease associated splicing patterns provides a promising target for treatment. […] Mutations in the second intron of the b-globin gene at positions 654 or 705 are clinically relevant and cause mis-splicing which results in an out of frame gene product. […] EGFP-705 HeLa Cells as screen system. HeLa cell lines were stably transfected with a construct in which the EGFP (enhanced green fluorescent protein) cDNA was interrupted by the second intron of the beta-globin gene (IVS2-705). The ISV2 intron contains mutations which cause mis-splicing of EGFP and premature termination of EGFP which results in a nonfluorescent protein product. […] Expression of the transgene was driven by the CMV promoter. We concluded that a low molecular weight compound, which restored correct splicing of intron 2 would also generate functional EGFP protein, resulting in a fluorescent signal. Thus, the HeLa cells that express the EGFP-705 construct can be used for validation of splice site specificity of compounds identified in primary screening of the ISV2 654 construct.
NCGC Assay Protocol Summary: Confirmatory Screening. Freshly thawed HeLa EGFP-705 cells were seeded in 5 ul of optimem media (Invitrogen) containing 2 % fetal calf serum (Hyclone) and 1x penicillin/streptomycin (Invitrogen) at a concentration of 500 cells per well in 1536-well plates. Cells were incubated overnight at 37C in 5% CO2. The next day, cells were treated with DMSO, 500 nM antisense ISV2 654 PNA control oligo, or library compound and allowed to grow at 37C in 5% CO2 for 2 days. The PNA oligo blocked the mutation site in the intron and allowed proper (wild type) splicing to occur, resulting in full length EGFP expression and also allowed for optimization of the assay parameters. Plates were read in the Acumen Explorer (TTP Labtech) using 488 nm laser excitation and 500-520 nm emission PMT filter in a 1 x 8 uM capture mode. Fluorescnet objects ranging in size from 5 to 250 uM were measured and the total peak GFP intensity for each well was used for data analysis. Keywords: Thalassemia, beta-thalassemia, beta-globin, EGFP, ISV2 654, ISV2 705, SSO, PNA, antisense, splicing, MLSMR, MLSCN, NIH Roadmap, qHTS, NCGC
Take `CC(=O)OCC(=O)[C@]1(O)C(C)CC2C3CCC4=CC(=O)C=C[C@@]4(C)[C@]3(F)C(O)C[C@@]21C` (stereo not given in full): the “activation” value was 0.348% (inactive).

In the case of `Cc1c(S(=O)(=O)O)oc2c1C(=O)C(=O)c1c-2ccc2c1CCCC2(C)C`, the “activation” value is -0.117% [at 38.3 µM] (inactive).

As for `CCC(CO)NCCNC(CC)CO` (stereo not given), the “activation” value was -0.54% (inactive).

On to `Nc1nc2[nH]c(=O)c(=O)[nH]c2c(=O)[nH]1`, for which the “activation” value is -0.311% [at 38.3 µM] (inactive).

On to `NC(=O)NCC(N)C(=O)O` (stereo not given), for which the “activation” value is 0.75% [at 38.3 µM] (inactive).

With `C=CC1=C(C(=O)O)N2C(=O)C(NC(=O)/C(=N\O)c3csc(N)n3)C2SC1` (stereo not given), the “activation” value is -0.923% (inactive).

Take `COc1cc2c(cc1OC)-c1cc3ccc(OC)c(OC)c3c[n+]1CC2`: the “activation” value is 1.27% (inactive).

Turning to `COC(=O)c1cc(OC)c(=O)c2c(OC)c(OC)ccc2c1`, the “activation” value was -0.138% (inactive).

On to `CC(=O)OC1CC(OC(C)=O)[C@]2(C)C(CC(OC(C)=O)[C@]3(C)C2CC[C@@]2(C)C(c4ccoc4)OC(=O)C4O[C@]432)C1(C)C` (stereo not given in full), for which the “activation” value was -0.409% (inactive).

`CN1CCCC1CCO[C@@](C)(c1ccccc1)c1ccc(Cl)cc1` (stereo not given in full): the “activation” value was -1.41% (inactive).

With `CC1O[C@@H](O[C@H]2C(Oc3cc(O)c4c(c3)OC(c3ccc(O)cc3)CC4=O)OC(CO)C(O)C2O)C(O)C(O)C1O` (stereo not given in full), the “activation” value was 1.58% [at 38.3 µM] (inactive).

Take `C=C1C2=CC(=O)OC(c3ccoc3)[C@]2(C)CCC1[C@]1(C)C=CC(=O)C(C)(C)C1CC(=O)OC` (stereo not given in full): the “activation” value was -1.2% (inactive).

Turning to `NCC1O[C@@H](OC2C(N)CC(N)C(O)C2O[C@@H]2OC(CO)C(O)C2O)C(N)C(O)C1O` (stereo not given in full), the “activation” value is 0.391% (inactive).

Turning to `Cc1cn(C2CC(N=[N+]=[N-])C(CO)O2)c(=O)[nH]c1=O` (stereo not given), the “activation” value is 1.98% (inactive).

`CON`: the “activation” value is 1.15% [at 38.3 µM] (inactive).

On to `NCCCCC(NC(CCc1ccccc1)C(=O)O)C(=O)N1CCCC1C(=O)O` (stereo not given), for which the “activation” value is -0.734% (inactive).

`CCCC(NC(C)C(=O)N1C(C(=O)O)CC2CCCCC21)C(=O)OCC` (stereo not given): the “activation” value is 0.763% (inactive).

Consider `CC1(C)SC2C(N3C(=O)C(c4ccccc4)NC3(C)C)C(=O)N2C1C(=O)O` (stereo not given), for which the “activation” value is -0.315% (inactive).

As to `CCc1ccc2c(O)c3c(cc2c1C(=O)OC)C(=O)c1c(O)ccc(O)c1C3=O`, the “activation” value is 1.79% (inactive).

`CC1(C)OC2CC3C4CC(F)C5=CC(=O)CC[C@@]5(C)C4C(O)C[C@@]3(C)[C@]2(C(=O)CO)O1` (stereo not given in full): the “activation” value is -0.891% (inactive).

With `CC1=CCc2c(cc3oc(C)cc(=O)c3c2O)OC1`, the “activation” value is 5.78% (inactive).

As to `CNC1C(O)[C@@H]2OC(O[C@@H]3C(O)C(O)C(N)C[C@H]3N)C(N)C[C@H]2O[C@H]1O[C@@H]1OC(CO)C(N)C(O)C1O` (stereo not given in full), the “activation” value was 0.88% (inactive).

Regarding `COc1cc2c(cc1O)C(Cc1ccc(O)cc1)N(C)CC2` (stereo not given), the “activation” value is -0.129% [at 38.3 µM] (inactive).

For the compound `COC1C(O)C(CO)OC1n1cnc2c(=O)[nH]c(N)nc21` (stereo not given), the “activation” value was 1.51% [at 38.3 µM] (inactive).

With `C[C@@]12CCC3c4ccc(O)cc4CCC3C1CCC2O` (stereo not given in full), the “activation” value was 1.09% (inactive).

As to `CC(C)CC(NC(=O)OCC1c2ccccc2-c2ccccc21)C(=O)O` (stereo not given), the “activation” value was -0.162% [at 38.3 µM] (inactive).

On to `COc1cc2c(cc1O)C(Cc1ccc(O)cc1)[N+](C)(C)CC2` (stereo not given), for which the “activation” value is 0.272% (inactive).

On to `COC1C[C@@H](O[C@@H]2C(C)C(=O)OC(C)C(C)[C@H](OC(C)=O)C(C)C(=O)[C@@]3(CO3)CC(C)C(OC3OC(C)CC(N(C)C)[C@H]3OC(C)=O)C2C)OC(C)[C@@H]1OC(C)=O` (stereo not given in full), for which the “activation” value is 1.72% (inactive).

On to `Nc1ncnc2[nH]c(=O)[nH]c12`, for which the “activation” value is 2.36% [at 38.3 µM] (inactive).

On to `CCCCCCCCCCCCC(C(=O)O)C(C)C(=O)O` (stereo not given), for which the “activation” value is 3.14% (inactive).

For the compound `CC(=O)OCC1OC(n2cnc3c(Cl)nc(Cl)nc32)C(OC(C)=O)C1OC(C)=O` (stereo not given), the “activation” value is -0.0077% [at 38.3 µM] (inactive).

Regarding `Nc1nc2c(c(=O)[nH]1)N(C=O)C(CNc1ccc(C(=O)NC(CCC(=O)O)C(=O)O)cc1)CN2` (stereo not given), the “activation” value was 0.478% (inactive).

In the case of `CC(C)c1c(O)ccc2c1CCC1[C@@](C)(CO)CCC[C@@]21C` (stereo not given in full), the “activation” value was 0.521% (inactive).

Turning to `CC(=O)O[C@]1(C)CC[C@]23CC1C(C)(C)C2CC[C@@H]3C` (stereo not given in full), the “activation” value is 1% [at 38.3 µM] (inactive).

For the compound `CC12CCCC(O)(C1)C1CC(C)(C)C1CC2` (stereo not given), the “activation” value was 1.81% [at 38.3 µM] (inactive).

In the case of `CC(=O)NC(CCC(=O)O)C(=O)O` (stereo not given), the “activation” value was -1.03% (inactive).

`C=C1C[C@@]23C[C@@]1(O)CCC2[C@@]12C=CC(O)[C@](C)(C(=O)O1)C2C3C(=O)O` (stereo not given in full): the “activation” value was -0.184% [at 38.3 µM] (inactive).

Turning to `Nc1nc2c(nc(Br)n2C2OC(CO)C(O)C2O)c(=O)[nH]1` (stereo not given), the “activation” value is 1.45% [at 38.3 µM] (inactive).

On to `CC1CCC2(C(=O)O)CCC3(C)C(=CCC4C3(C)CCC3[C@@]4(C)CC(O)C(O)[C@@]3(C)CO)C2C1C` (stereo not given in full), for which the “activation” value was 0.387% [at 38.3 µM] (inactive).

In the case of `C=C1CCC(O)C/C1=C/C=C1\CCC[C@@]2(C)C(C(C)/C=C/C(C)C(C)C)CC[C@@H]12` (stereo not given in full), the “activation” value is -0.335% (inactive).
